Test results: PubChem BioAssay (Tox21)
Inconclusive results are not listed. Entries that show only a call come without a potency. Activity calls are given as the source filed them. The call rests on the fitted dose curve; in most records, active means well fitted activation curve with a large enough effect in the repeat runs; inconclusive means weak or mixed curves; inactive means flat fitted curve, though single readings scatter.

assay: A CellTox Green Cytotoxicity Assay to monitor cytotoxicity in HepG2 cells - 16 hour (AID 1224876); settings: CellTox Green fluorescence; series mostly up to 76.8 µM; further: nearly all actives have a fitted effect of over 45% in size
Description: National Center for Advancing Translational Sciences [NCATS]
NIH Chemical Genomics Center [NCGC]
U.S. Environmental Protection Agency [EPA]
National Institutes of Environmental Health Sciences [NIEHS]
National Toxicology Program [NTP]
Cell-based models are critical for drug discovery. Determining the natural cytotoxic effects resulting from test compounds is an essential research activity. A CellTox Green Cytotoxicity Assay to monitor cytotoxicity in real time of continues cell culture during 40 hours of the compound treatment was used to screen Tox21 10K library compounds in HepG2 cells. CellTox Green Cytotoxicity Assay is a nonlytic, homogeneous, biofluorescent method to measure cytotoxicity in cell culture after experimental manipulation. The assay system uses a proprietary asymmetric cyanine dye that is excluded from viable cells but preferentially stains the dead cell's DNA. […] Viable cells produce no appreciable increases in fluorescence. Therefore, the fluorescence signal produced by the binding interaction with dead cell DNA is proportional to cytotoxicity.
The mixture of HepG2 cell suspension and reagents were dispensed at 600cells/6 ul/well in 1536-well tissue culture treated black solid bottom plates using a Multidrop dispenser. After the assay plates were incubated at a 37 C/5% CO2 incubator for 5 hours, 23 nL of compounds dissolved in DMSO, positive and negative controls was transferred to the assay plate by a pintool work station. The plates were incubated at 37 C for 40 hours. The fluorescence intensity were measured at 0h, 8h, 16h, 24h, 32h and 40h time points using ViewLux plate reader during compound treatment.
Potency means the concentration at half of the fitted maximal effect.

| Structure (SMILES) | Potency |
| --- | --- |
| CCN(CC)c1ccc(C(=C2C=CC(=[N+](CC)CC)C=C2)c2cc(S(=O)(=O)O)ccc2S(=O)(=O)[O-])cc1 | inactive |
| O=[N+]([O-])c1ccc(NCCO)c(OCCO)c1 | inactive |
| CCc1c(C(=O)NN2CCCCC2)nn(-c2ccc(Cl)cc2Cl)c1-c1ccc(Br)cc1 | inactive |
| C[N+](C)(C)CCOC(=O)CCC(=O)OCC[N+](C)(C)C | inactive |
| CN(C)CCN(Cc1ccccc1)c1ccccn1 | inactive |
| C=C1C(=C/C=C2\CCC[C@]3(C)[C@@H]([C@H](C)/C=C/[C@@H](O)C4CC4)CC[C@@H]23)C[C@@H](O)C[C@@H]1O | inactive |
| CN(C)c1ccc(C(c2ccccc2)c2ccc(N(C)C)cc2)cc1 | inactive |
| Cc1oc2c(NC(=O)c3c(Cl)cccc3Cl)cccc2c1C(C)(C)O | inactive |
| COS(=O)(=O)C(F)(F)F | inactive |
| Cc1cccc(C)c1OCC(=O)N[C@@H](Cc1ccccc1)[C@@H](O)C[C@H](Cc1ccccc1)NC(=O)[C@H](C(C)C)N1CCCNC1=O | inactive |
| CCN(CC)c1ccc2c(-c3ccccc3C(=O)O)c3ccc(=[N+](CC)CC)cc-3oc2c1 | 24.5 µM (active) |
| O=C(O)c1ccccc1Cl | inactive |
| O=C1CCCCCCCCCCCC(=O)OCCO1 | inactive |
| CCC(C)O (stereo not given) | inactive |
| Cc1c(N)cccc1[N+](=O)[O-] | inactive |
| Cc1cccc(C)c1NC(=O)CN(CC(=O)O)CC(=O)O | inactive |
| O=C(O)c1ccc(S(=O)(=O)O)cc1C(=O)O | inactive |
| CCCCCCCCCCCc1ccccc1 | inactive |
| CC1OC(=O)C(C)OC1=O (stereo not given) | inactive |
| C=C(C)C(=O)OCCOCC | inactive |

| Structure (SMILES) | Potency |
| --- | --- |
| COc1cccc(N(C)C(=S)Oc2ccc3c(c2)CCCC3)n1 | inactive |
| CC(C)Cc1ccc(C(C)C(=O)OCc2ccccn2)cc1 (stereo not given) | inactive |
| C/C=C/C=C/CO | inactive |
| C=CC(=O)OCCOCCOCCOCCOC(=O)C=C | inactive |
| CC(C)(COC(=O)c1ccccc1)COC(=O)c1ccccc1 | inactive |
| Nc1c(CC(=O)O)cccc1C(=O)c1ccc(Br)cc1 | inactive |
| CCn1cc(C(=O)O)c(=O)c2cnc(N3CCNCC3)nc21 | inactive |
| CCCCCCCC/C=C\CCCCCCCC(=O)OCC | inactive |
| O=C(CS)Nc1ccccc1 | inactive |
| C=CC(=O)OCCOCCOC(=O)C=C | inactive |
| C#Cc1cccc(Nc2ncnc3cc(OCCOC)c(OCCOC)cc23)c1 | inactive |
| CCCCC/C=C\C/C=C\CCCCCCCC(=O)NC(C)c1ccccc1 (stereo not given) | inactive |
| NCc1ccccc1Sc1ccccc1CO | inactive |
| Nc1ccc([N+](=O)[O-])c(C(F)(F)F)c1 | inactive |
| C[C@H](CCC(=O)O)[C@H]1CC[C@H]2[C@@H]3CC[C@@H]4C[C@H](O)CC[C@]4(C)[C@H]3C[C@H](O)[C@]12C | inactive |
| CN(C)CCN(Cc1ccc(Cl)cc1)c1ccccn1 | inactive |
| COc1ccc(S(=O)(=O)N2C(=O)[C@@](c3ccccc3OC)(N3C[C@H](O)C[C@H]3C(=O)N(C)C)c3cc(Cl)ccc32)c(OC)c1 | inactive |
| OC(C#CCN1CCCC1)(c1ccccc1)c1ccccc1 | inactive |
| CCC(Cl)CCC(Cl)C(Cl)CC(Cl)C(Cl)C(Cl)CCl (stereo not given) | inactive |
| CCCCc1nc2cccnc2n1Cc1ccc(-c2ccccc2-c2nnn[nH]2)cc1 | inactive |
